According to PubChem BioAssay AID1159580 (chemical genetic matrix, 2015):
The whole screen tested about 5,500 compounds, of which about 2,000 (36%) were called active. Inconclusive results (about 18%) are left out. Rule as the data show it: active = normalized growth mostly below about 0.91 (no sharp cut-off); inconclusive = no clear call, values can overlap the other calls; inactive = mostly above about 0.92. Some of the results follow.

Assay: chemical genetic growth profiling, strain panel (AID 1159580);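 also: tested at 20 µM; growth read once vehicle control cultures reached saturation at 30 °C; 1 = growth at the plate median or of vehicle wells; lower values mean less growth of the strain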
Details: growth OD

Measured: normalized growth

CN[C@@H]1[C@H](OC2[C@H](O[C@H]3[C@H](O)[C@@H](O)[C@H](N=C(N)N)[C@@H](O)[C@@H]3N=C(N)N)O[C@@H](C)[C@]2(O)C=O)O[C@@H](CO)[C@H](O)[C@H]1O (stereo not given in full)
inactive: S. cerevisiae deletion strains, locus YKL009W, strain mrt4, hits give low values 1.03 | S. cerevisiae deletion strains, locus YKL068W, hits give low values 1 | S. cerevisiae deletion strains, locus YKL085W, strain MDH1 (second series), hits give low values 1 | S. cerevisiae deletion strains, locus YKL085W, strain MDH1, hits give low values 1 | S. cerevisiae deletion strains, locus YKL160W, strain elf1, hits give low values 1.02 | S. cerevisiae deletion strains, locus YKL190W, strain CNB1, hits give low values 0.997 | S. cerevisiae deletion strains, locus YKR001C, strain vps1, hits give low values 1.01 | S. cerevisiae deletion strains, locus YKR026C, strain gcn3, hits give low values 1 | S. cerevisiae deletion strains, locus YKR091W, strain srl3, hits give low values 1.01 | S. cerevisiae deletion strains, locus YLL001W, strain dnm1, hits give low values 1.03 | S. cerevisiae deletion strains, locus YLL026W, hits give low values 1.02 | S. cerevisiae deletion strains, locus YLL041C, strain sdh2, hits give low values 1 | S. cerevisiae deletion strains, locus YLR027C, strain aat2, hits give low values 1.02 | S. cerevisiae deletion strains, locus YLR039C, strain RIC1, hits give low values 0.997 | S. cerevisiae deletion strains, locus YLR058C, strain SHM2, hits give low values 1.01 | S. cerevisiae deletion strains, locus YLR102C, strain apc9, hits give low values 1.01 | S. cerevisiae deletion strains, locus YLR113W, strain HOG1, hits give low values 0.964 | S. cerevisiae deletion strains, locus YLR221C, strain rsa3, hits give low values 0.989 | S. cerevisiae deletion strains, locus YLR258W, strain gsy2, hits give low values 0.991 | S. cerevisiae deletion strains, locus YLR262C, strain YPT6 (second series), hits give low values 1.04 | S. cerevisiae deletion strains, locus YLR262C, strain YPT6, hits give low values 1.01 | S. cerevisiae deletion strains, locus YLR268W, strain sec22, hits give low values 1 | S. cerevisiae deletion strains, locus YLR320W, strain mms22, hits give low values 0.969 | S. cerevisiae deletion strains, locus YLR330W, strain CHS5, hits give low values 1 | S. cerevisiae deletion strains, locus YLR342W, strain FKS1 (second series), hits give low values 1.01 | S. cerevisiae deletion strains, locus YLR342W, strain FKS1, hits give low values 1.04 | S. cerevisiae deletion strains, locus YLR357W, strain rsc2, hits give low values 1.02 | S. cerevisiae deletion strains, locus YLR370C, strain arc18, hits give low values 1.02 | S. cerevisiae deletion strains, locus YLR371W, strain rom2, hits give low values 1.01 | S. cerevisiae deletion strains, locus YLR384C, strain iki3, hits give low values 1.01 | S. cerevisiae deletion strains, locus YLR418C, strain cdc73, hits give low values 1.02 | S. cerevisiae deletion strains, locus YML016C, strain PPZ1, hits give low values 1.02 | S. cerevisiae deletion strains, locus YML032C, strain rad52, hits give low values 1.01 | S. cerevisiae deletion strains, locus YML120C, strain ndi1, hits give low values 1.02 | S. cerevisiae deletion strains, locus YML124C, strain tub3, hits give low values 1.02 | S. cerevisiae deletion strains, locus YMR058W, strain fet3, hits give low values 1.02 | S. cerevisiae deletion strains, locus YMR078C, strain ctf18, hits give low values 1.02 | S. cerevisiae deletion strains, locus YMR125W, strain sto1, hits give low values 0.969 | S. cerevisiae deletion strains, locus YMR129W, hits give low values 1 | S. cerevisiae deletion strains, locus YMR205C, strain PFK2, hits give low values 1.02 | S. cerevisiae deletion strains, locus YMR223W, strain ubp8, hits give low values 1.02 | S. cerevisiae deletion strains, locus YMR231W, strain pep5, hits give low values 0.997 | S. cerevisiae deletion strains, locus YMR263W, strain SAP30, hits give low values 1.01 | S. cerevisiae deletion strains, locus YMR307W, strain GAS1, hits give low values 0.965 | S. cerevisiae deletion strains, locus YNL067W, strain RPL9B, hits give low values 1.01 | S. cerevisiae deletion strains, locus YNL071W, strain lat1, hits give low values 0.992 | S. cerevisiae deletion strains, locus YNL128W, strain TEP1, hits give low values 1.01 | S. cerevisiae deletion strains, locus YNL153C, strain GIM3, hits give low values 1.01 | S. cerevisiae deletion strains, locus YNL183C, strain NPR1, hits give low values 0.938 | S. cerevisiae deletion strains, locus YNL209W, strain ssb2, hits give low values 0.998 | S. cerevisiae deletion strains, locus YNL233W, strain BNI4, hits give low values 1.01 | S. cerevisiae deletion strains, locus YNL248C, strain rpa49, hits give low values 0.962 | S. cerevisiae deletion strains, locus YNL250W, strain rad50, hits give low values 1.02 | S. cerevisiae deletion strains, locus YNL271C, strain bni1, hits give low values 1.01 | S. cerevisiae deletion strains, locus YNL298W, strain CLA4, hits give low values 1.02 | S. cerevisiae deletion strains, locus YNL307C, strain MCK1, hits give low values 1.02 | S. cerevisiae deletion strains, locus YNL322C, strain KRE1 (second series), hits give low values 1 | S. cerevisiae deletion strains, locus YNR049C, strain mso1, hits give low values 0.999 | S. cerevisiae deletion strains, locus YNR052C, strain pop2, hits give low values 1 | S. cerevisiae deletion strains, locus YOL006C, strain TOP1, hits give low values 1.01 | S. cerevisiae deletion strains, locus YOL012C, strain htz1 1.07 | S. cerevisiae deletion strains, locus YOL147C, strain pex11, hits give low values 1.01 | S. cerevisiae deletion strains, locus YOR001W, strain rrp6, hits give low values 1.04 | S. cerevisiae deletion strains, locus YOR061W, strain CKA2, hits give low values 1.01 | S. cerevisiae deletion strains, locus YOR069W, strain VPS5, hits give low values 1.01 | S. cerevisiae deletion strains, locus YOR070C, strain gyp1, hits give low values 0.987 | S. cerevisiae deletion strains, locus YOR080W, strain dia2, hits give low values 1 | S. cerevisiae deletion strains, locus YOR083W, strain WHI5, hits give low values 0.989 | S. cerevisiae deletion strains, locus YOR106W, strain vam3, hits give low values 1.03 | S. cerevisiae deletion strains, locus YOR136W, strain idh2, hits give low values 1.02 | S. cerevisiae deletion strains, locus YOR144C, strain elg1, hits give low values 1.02 | S. cerevisiae deletion strains, locus YOR184W, strain ser1, hits give low values 1.03 | S. cerevisiae deletion strains, locus YOR231W, strain MKK1, hits give low values 0.979 | S. cerevisiae deletion strains, locus YOR265W, strain rbl2, hits give low values 1.01 | S. cerevisiae deletion strains, locus YOR270C, strain vph1, hits give low values 1.02 | S. cerevisiae deletion strains, locus YOR290C, strain snf2, hits give low values 0.977 | S. cerevisiae deletion strains, locus YOR316C, strain cot1, hits give low values 1.01 | S. cerevisiae deletion strains, locus YPL051W, strain arl3, hits give low values 1.01 | S. cerevisiae deletion strains, locus YPL055C, strain LGE1, hits give low values 1.01 | S. cerevisiae deletion strains, locus YPL078C, strain atp4, hits give low values 1.04 | S. cerevisiae deletion strains, locus YPL106C, strain sse1, hits give low values 0.987 | S. cerevisiae deletion strains, locus YPL240C, strain hsp82, hits give low values 1.01 | S. cerevisiae deletion strains, locus YPL241C, strain CIN2, hits give low values 1 | S. cerevisiae deletion strains, locus YPL256C, strain CLN2, hits give low values 0.976 | S. cerevisiae deletion strains, locus YPR119W, strain clb2, hits give low values 1.01 | S. cerevisiae deletion strains, locus YPR141C, strain kar3, hits give low values 1.01 | S. cerevisiae deletion strains, locus YPR163C, strain tif3, hits give low values 1.02 | S. cerevisiae deletion strains, locus YPR167C, strain met16, hits give low values 1.02 | S. cerevisiae deletion strains, strain wtn01, hits give low values 1.01 | S. cerevisiae strains, strain wild type, hits give low values 1.01
